Consider 30 compounds from PubChem BioAssay (NCI).

What all share (assay): NCI-60 one-dose screen, 48 h (100 = growth as untreated, 0 = no growth, -100 = all killed)
Holding throughout (settings): 10 µM

Assay [1] has as its system SR leukemia.
For assay [2], the system named is RPMI-8226 leukemia.
Assay [3] has as its system OVCAR-8 ovarian.
Assay [4] relates to OVCAR-5 ovarian.
Assay [5] concerns OVCAR-4 ovarian.
The test system of assay [6] is SK-OV-3 ovarian.
In assay [7] the test system is IGROV1 ovarian.
Assay [8] deals with OVCAR-3 ovarian.
Assay [9] relates to HS 578T breast.
For assay [10], the system named is NCI/ADR-RES ovarian.

Each structure is given as a SMILES string. The panel holds about 83,000 compounds, 20% with a hit somewhere; the sample as a whole holds those more often.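 Cells were grown in 96-well plates and exposed to the test compound at a single concentration for 48 hours; results are reported as percent growth, with values below 10 considered active.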 A number with no mark means an inactive call. Calls of active or inactive are those of the source.

For `CC(=O)OC1CC2C(C)(C)OC3CC(=O)OCC32C2CCC3(C)C(=CCC3c3ccoc3)C12C` (stereo not given), the growth in assay [1] was 91.1%; in [2] it was 72.8%; in [3], 108%; in [4], 95.9%; in [5], 105%; in assay [6], 108%. Moreover, the growth was 58.2% in assay [7], 93.8% in [8], 93.6% in [9] and 124% in assay [10].

Regarding `O=C(O)CCC(=O)OC(C1CO1)C(OC(=O)CCC(=O)O)C1CO1` (stereo not given), the growth in [1] is 101%; in assay [2], 90.4%; in [3], 95.9%; in [4], 93.4%; in [5] it was 107%; in assay [6], 96.8%. Moreover, the growth was 110% in assay [7], 103% in assay [8], 113% in [9] and 109% in [10].

Take `S=c1nn[nH]c2ccccc12`: the growth in assay [1] was 92.2%; in assay [2] it was 117%; in assay [3], 103%; in assay [4], 105%; in assay [5] it was 114%; in assay [6] it was 99.8%. Further, the growth in assay [7] is 97.7%; in assay [8] it was 111%; in assay [9] it was 109%; in [10] it was 105%.

For the compound `Sc1ccc(Nc2c3ccccc3nc3ccccc23)cc1`, the growth in assay [1] is 80.5%; in assay [2], 44.2%; in [3], 106%; in assay [4], 99.2%; in [5], 95.6%; in assay [6], 79.2%. For the same compound, the growth in [7] is 89.3%; in assay [8] it was 100%; in assay [9] it was 112%; in assay [10] it was 51.3%.

With `CC1C(=O)c2ccccc2CC1C(=O)O` (stereo not given), the growth in assay [1] was 95.8%; in assay [2] it was 110%; in assay [3] it was 97%; in [4], 103%; in [5], 108%; in assay [6], 108%. The growth is 100% in assay [7], 129% in assay [8], 119% in [9] and 102% in assay [10].

Take `CC1=CC(C)(C)NC(=S)N1c1ccc(S(=O)(=O)O)c2cccc(S(=O)(=O)O)c12`: the growth was 109% in assay [1]; 113% in [2]; 114% in assay [3]; 105% in [4]; 117% in [5]; 115% in [6]. Moreover, the growth in assay [7] is 95.9%; in assay [8], 99.9%; in [9] it was 92.8%; in assay [10] it was 110%.

For the compound `CC(=O)N(C)c1ccc([N+](=O)[O-])cc1`, the growth in assay [1] was 105%; in assay [2], 120%; in assay [3] it was 99.6%; in assay [4], 91.8%; in assay [5] it was 119%; in [6] it was 106%. For the same compound, the growth is 117% in assay [7], 118% in [8], 120% in assay [9] and 106% in [10].

As to `CCCCCCCO`, the growth in assay [1] is 91.5%; in assay [2], 102%; in assay [3] it was 99.7%; in [4], 87.5%; in assay [5] it was 97.9%; in [6], 106%. The growth in assay [7] was 115%; in assay [8], 115%; in assay [9] it was 102%; in [10] it was 107%.

In the case of `CC(C)(C)c1cc(O)c(C(C)(C)C)cc1O`, the growth was 92.5% in [1]; 54.1% in [2]; 93% in assay [3]; 97.2% in [4]; 74.6% in [5]; 125% in assay [6]. The growth was 110% in assay [7], 99.2% in [8], 98.8% in [9] and 100% in [10].

As to `Cc1cccc([N+](=O)[O-])c1Cl`, the growth was 117% in assay [1]; 103% in assay [2]; 99.6% in assay [3]; 96.4% in assay [4]; 109% in assay [5]; 107% in [6]. In addition, the growth is 112% in [7], 106% in assay [8], 98.1% in assay [9] and 92.8% in assay [10].

For `O=C(O)CCCc1ccccc1`, the growth in assay [1] was 96.9%; in [2] it was 110%; in assay [3], 96.7%; in [4] it was 104%; in assay [5], 117%; in [6], 110%. The growth in [7] is 121%; in assay [8], 121%; in assay [9] it was 118%; in assay [10], 103%.

With `CC(=O)NC(N)=S`, the growth in assay [1] was 90.4%; in assay [2], 103%; in assay [3] it was 104%; in [4], 116%; in assay [5] it was 111%; in [6] it was 118%. Further, the growth in [7] was 121%; in [8], 119%; in [9], 115%; in assay [10] it was 110%.

With `O=C1Cc2cc(O)ccc2O1`, the growth in assay [1] is 91.8%; in assay [2] it was 96.1%; in assay [3], 102%; in [4] it was 113%; in assay [5], 118%; in assay [6], 99.8%. For the same compound, the growth in assay [7] is 104%; in assay [8] it was 120%; in assay [9], 119%; in [10], 107%.

`O=C1c2ccccc2C(=O)N1OCc1ccccc1`: the growth is 93.4% in assay [1]; 102% in assay [2]; 105% in assay [3]; 97.2% in [4]; 105% in assay [5]; 99.2% in [6]. Further, the growth is 94.4% in [7], 105% in assay [8], 113% in assay [9] and 116% in [10].

As for `O=C(O)c1ccnc(Br)c1`, the growth in assay [1] is 109%; in [2], 115%; in [3], 103%; in [4], 107%; in [5], 107%; in assay [6], 101%. Besides, the growth was 117% in [7], 112% in assay [8], 107% in assay [9] and 111% in assay [10].

On to `CC1(C)/C(=C\CO)C2CCC1C2` (stereo not given), for which the growth in assay [1] is 97.8%; in assay [2] it was 91.6%; in assay [3], 114%; in assay [4], 105%; in assay [5], 111%; in assay [6], 99.8%. Further, the growth in assay [7] is 112%; in assay [8] it was 119%; in assay [9] it was 101%; in [10] it was 105%.

For the compound `CCOC(=O)CSc1c([N+](=O)[O-])ncn1C`, the growth in [1] is 86.4%; in assay [2], 99.7%; in assay [3] it was 103%; in [4], 91.8%; in assay [5], 105%; in assay [6], 110%. Further, the growth in assay [7] is 95.5%; in assay [8], 103%; in [9], 103%; in [10] it was 101%.

As to `COc1cc(OC)c2ccc(=O)oc2c1`, the growth in assay [1] was 125%; in [2] it was 116%; in assay [3], 103%; in assay [4], 90.3%; in assay [5], 107%; in assay [6] it was 112%. Moreover, the growth was 130% in assay [7], 110% in assay [8], 97.1% in assay [9] and 105% in assay [10].

In the case of `Cc1cc(=O)[nH]c(NN=C2CCCC2)n1`, the growth in assay [1] is 103%; in [2], 107%; in assay [3], 112%; in [4], 99.4%; in assay [5], 114%; in [6], 103%. For the same compound, the growth in assay [7] was 107%; in assay [8] it was 110%; in [9] it was 121%; in assay [10], 121%.

As to `Cc1cc(N)ccc1-c1ccc(N)cc1C`, the growth in assay [1] is 95.2%; in assay [2], 108%; in assay [3] it was 90.7%; in assay [4], 98.4%; in assay [5], 108%; in assay [6], 96.4%. For the same compound, the growth was 104% in assay [7], 99.8% in [8], 90.4% in assay [9] and 92.5% in assay [10].

As to `CN(C)CCC(=O)c1ccc(O)cc1`, the growth in assay [1] was 105%; in assay [2], 89.6%; in assay [3], 102%; in assay [4], 115%; in assay [5], 108%; in [6], 110%. Besides, the growth was 113% in assay [7], 97.4% in assay [8], 112% in assay [9] and 106% in assay [10].

With `COC(=O)C(O)c1ccccc1` (stereo not given), the growth in assay [1] was 108%; in assay [2] it was 111%; in assay [3], 108%; in assay [4] it was 97.6%; in assay [5] it was 113%; in [6], 105%. The growth was 123% in [7], 104% in assay [8], 125% in [9] and 110% in assay [10].

As to `COC(=O)Nc1nc2ccc(C(=O)c3cccs3)cc2[nH]1`, the growth in [1] is -4.93% (active); in assay [2], 28.7%; in [3], 13.1%; in [4], 42.4%; in assay [5] it was 36.3%; in assay [6], 13.3%. For the same compound, the growth is 39.1% in assay [7], -7.19% (active) in assay [8], 20.9% in [9] and -20.4% (active) in [10].

`CCCCCCCCCCCCCCCCC1CC(=O)OC1=O` (stereo not given): the growth in assay [1] is 99.3%; in [2] it was 108%; in assay [3], 101%; in [4] it was 102%; in assay [5], 108%; in assay [6], 106%. Besides, the growth in assay [7] is 124%; in [8], 119%; in [9] it was 106%; in assay [10], 113%.

On to `O=C(O)[C@@H]1[C@H]2C[C@H]3c4[nH]c5ccccc5c4CCN3C[C@@H]2CC[C@@H]1O`, for which the growth was 115% in assay [1]; 111% in [2]; 87.6% in assay [3]; 105% in assay [4]; 103% in [5]; 115% in assay [6]. In addition, the growth was 114% in assay [7], 111% in [8], 102% in [9] and 112% in assay [10].

For the compound `COc1ccccc1N=Nc1c(O)ccc2cc(S(=O)(=O)O)ccc12`, the growth is 91.7% in assay [1]; 99.6% in assay [2]; 93.2% in [3]; 103% in assay [4]; 105% in [5]; 88.8% in [6]. Also, the growth in assay [7] was 110%; in assay [8], 101%; in [9], 100%; in [10], 99.8%.

In the case of `O=[N+]([O-])c1ccc(/C=C/C=C/c2ccccc2)c(Cl)c1`, the growth in assay [1] is 95.2%; in [2], 87.6%; in [3] it was 98.8%; in assay [4], 102%; in [5], 82.5%; in assay [6], 98.8%. Further, the growth was 88% in [7], 105% in assay [8], 87.7% in assay [9] and 108% in assay [10].

Regarding `O=[N+]([O-])c1cccc(C(F)(F)F)c1`, the growth was 127% in [1]; 107% in assay [2]; 106% in [3]; 97% in assay [4]; 103% in assay [5]; 106% in assay [6]. For the same compound, the growth is 105% in assay [7], 117% in assay [8], 103% in [9] and 106% in assay [10].

`Clc1ccc(-c2nnc(-c3cccc4ccccc34)o2)cc1`: the growth in assay [1] is 85.5%; in [2] it was 101%; in assay [3] it was 94.7%; in assay [4], 93.3%; in [5] it was 84.1%; in [6], 91.6%. In addition, the growth is 69.2% in [7], 103% in [8], 103% in assay [9] and 95.6% in assay [10].

Turning to `Cc1ccccc1C1N=C2Oc3ccccc3C=C2C(=O)N1` (stereo not given), the growth in [1] was 45.2%; in [2] it was 95.4%; in assay [3], 53.3%; in assay [4], 17.3%; in assay [5] it was 74.5%; in [6], -6.3% (active). Moreover, the growth in [7] is 43.3%; in assay [8] it was -27.1% (active); in assay [9], 32.8%; in [10], 9.64% (active).
